Several values for one entry are separate records, joined by “and”; a condition that tells them apart may be missing. Equal entries are not always repeated. A structure can be active in one record and inactive in another. Activity calls are given as the source filed them. How the source made its calls: active means hit-call score of the fitted dose curve at least 0.9, where 1 is the maximum; inactive means score below 0.9.
Legend:
[1] = biological target: Transcription factor E2F1 (Homo sapiens) (UniProt Q01094); experiment: ATG_E2F_CIS: Attagene CIS-FACTORIAL HepG2 Assay for human E2F Transcription Factor 1 (AID 2282935); settings: HepG2 Attagene cis-reporter, E2F reporter RNA transcripts; actives raise or lower the signal
How it was run: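 In this cis-factorial format, endogenous factor activity drives transfected reporters in HepG2; transcripts collected at 24 h are quantified by fluorescence after RT-PCR and capillary separation.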

[2] = ATG_E_Box_CIS: Attagene CIS-FACTORIAL HepG2 Assay for human Enhancer Box (E-box) (AID 2282936); settings: HepG2 E-box cis-reporter transcription, actives raise or lower the signal
How it was run: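 Measured 24 h post-dosing in HepG2 cells transfected with multiple cis-regulated reporter units, signal being reporter mRNA induction detected by fluorescent RT-PCR with capillary electrophoresis; gain or loss fitted against DMSO.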

[3] = ATG_M_61_CIS: Attagene CIS-FACTORIAL HepG2 Assay for M61 Transcription Factor (Internal Marker) (AID 2282937); settings: HepG2 Attagene CIS-FACTORIAL M61 internal marker reporter; actives raise or lower the signal
How it was run: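 Using transiently transfected HepG2 liver cells, reporter transcript levels were assessed 24 h post-dosing by RT-PCR and capillary electrophoresis. Changes in either direction were fitted relative to DMSO controls.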

[4] = ATG_EGR_CIS: Attagene CIS-FACTORIAL HepG2 Assay for human Early Growth Response 1 (EGR1) (AID 2282938); settings: HepG2 Attagene CIS-FACTORIAL EGR reporter mRNA; actives raise or lower the signal
How it was run: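 Fluorescent capillary-electrophoresis signal of reporter cDNA fragments serves as read-out. HepG2 cells bear transiently transfected cis-promoter reporter units and are exposed 24 h; gain- or loss-of-signal is fitted against DMSO.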

[5] = ATG_M_19_CIS: Attagene CIS-FACTORIAL HepG2 Assay for M19 Transcription Factor (Internal Marker) (AID 2282939); settings: HepG2 Attagene CIS-FACTORIAL M19 internal marker reporter; actives raise or lower the signal
How it was run: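 Following a 24 h exposure, RNA from transfected HepG2 cells was reverse-transcribed, PCR-amplified with reporter-specific primers, end-labelled with 6-FAM and HpaI-digested before capillary separation. Values represent gain or loss versus DMSO.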

[6] = ATG_ERE_CIS: Attagene CIS-FACTORIAL HepG2 Assay for Estrogen Response Element (ERE) (AID 2282940); settings: HepG2 ERE cis-reporter, Attagene RNA transcript; actives raise or lower the signal
How it was run: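 HepG2, transient cis-reporter units, 24 h exposure. RNA isolated, oligo(dT) RT, reporter-specific PCR, FAM extension, HpaI cut, CE detection. Gain/loss-of-signal vs DMSO.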

[7] = ATG_Ets_CIS: Attagene CIS-FACTORIAL HepG2 Assay for human Erythroblast Transformation Specific (ETS) (AID 2282941); settings: HepG2 ETS cis-reporter transcription, actives raise or lower the signal
How it was run: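 Bidirectional fit versus DMSO of reporter mRNA signal, detected by RT-PCR and capillary electrophoresis in HepG2 cells transiently transfected with cis-element reporters and dosed 24 h.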

[8] = biological target: Hepatocyte nuclear factor 3-beta (Homo sapiens) (UniProt Q9Y261); experiment: ATG_FoxA2_CIS: Attagene CIS-FACTORIAL HepG2 Assay for human Forkhead box A2 (FOXA2) (AID 2282942); settings: HepG2 cis-reporter transcription factor activity, 24 h; actives raise or lower the signal
How it was run: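 Fluorescence signal of reporter cDNA fragments, separated by capillary electrophoresis, reflects endogenous transcription factor activity in transfected HepG2 after 24 h. Both increases and decreases fitted against DMSO.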

[9] = ATG_FoxO_CIS: Attagene CIS-FACTORIAL HepG2 Assay for human Forkhead box O (FoxO) (AID 2282943); settings: HepG2 Attagene cis-reporter, FoxO element, mRNA; actives raise or lower the signal
How it was run: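 24 h chemical exposure, HepG2 with transient cis-MRTU transfection. RNA extraction, oligo(dT) RT, reporter-specific PCR, primer-extension labelling, HpaI digestion, CE fragment analysis; bidirectional fit, DMSO baseline.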

[10] = ATG_GATA_CIS: Attagene CIS-FACTORIAL HepG2 Assay for human GATA Binding Protein (AID 2282944); settings: HepG2 GATA cis-element reporter, Attagene multiplex mRNA; actives raise or lower the signal
How it was run: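 DMSO serves as negative control and baseline for bidirectional fitting of reporter mRNA changes. HepG2 cells bearing transiently transfected cis-promoter reporters were exposed 24 h; transcripts detected via RT-PCR and capillary electrophoresis.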

[11] = ATG_GLI_CIS: Attagene CIS-FACTORIAL HepG2 Assay for human Zinc Finger Protein GLI1 (AID 2282945); settings: HepG2, Attagene cis-factorial reporter mRNA, GLI element; actives raise or lower the signal
How it was run: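 HepG2 cells transiently transfected with cis-promoter multiplexed reporter units report endogenous transcription factor activity. After 24 h chemical exposure, reporter mRNA was quantified by RT-PCR, 6-FAM labelling, HpaI digestion and capillary electrophoresis, with bidirectional fitting against DMSO.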

[12] = biological target: Bile acid receptor (Homo sapiens) (UniProt Q96RI1); experiment: ATG_IR1_CIS: Attagene CIS-FACTORIAL HepG2 Assay for human Nuclear Receptor Subfamily 1 Group H Member 4 (NR1H4), IR1 submotif (AID 2282946); settings: IR1 reporter transcription, actives raise or lower the signal
How it was run: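 Readout: reporter transcript levels by RT-PCR with fluorescent capillary electrophoresis, from HepG2 cells transiently transfected with multiplexed cis-regulated reporters and dosed 24 h. Gain- or loss-of-signal fitted versus DMSO negative control.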

[13] = ATG_GRE_CIS: Attagene CIS-FACTORIAL HepG2 Assay for human Glucocorticoid Response Elements (GRE) (AID 2282947); settings: HepG2 GRE cis-reporter, Attagene multiplex mRNA; actives raise or lower the signal
How it was run: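 HepG2, transient cis-reporter transfection, 24 h. Reporter mRNA: RT-PCR then CE, fluorescence. Fit both directions vs DMSO.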

[14] = ATG_ISRE_CIS: Attagene CIS-FACTORIAL HepG2 Assay for human Interferon Regulatory Factor 1 (IRF1) binding to an Interferon-Stimulated Response Element (ISRE) (AID 2282948); settings: HepG2 ISRE cis-reporter (Attagene), mRNA transcription readout; actives raise or lower the signal
How it was run: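 Uses HepG2 liver cells transfected with cis-regulated reporters and measures mRNA 24 h post-dosing through RT-PCR, primer-extension labelling and capillary electrophoresis, with DMSO as negative control.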

[15] = ATG_M_32_CIS: Attagene CIS-FACTORIAL HepG2 Assay for M32 Transcription Factor (Internal Marker) (AID 2282949); settings: HepG2 Attagene cis-factorial M32 reporter, mRNA; actives raise or lower the signal;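 further: background control marker of the multiplexed CIS panel rather than a real target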
How it was run: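 Using DMSO as baseline, bidirectional curve fits were applied to reporter mRNA signals. These came from transiently transfected HepG2 cells exposed for 24 h, with RNA analysed by RT-PCR, FAM primer extension, HpaI digestion and CE.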

[16] = ATG_M_06_CIS: Attagene CIS-FACTORIAL HepG2 Assay for M06 Transcription Factor (Internal Marker) (AID 2282950); settings: HepG2 Attagene CIS-FACTORIAL M06 internal marker reporter; actives raise or lower the signal
How it was run: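 Fluorescence-labelled RT-PCR products from cis-promoter reporter units, cut with HpaI and resolved by capillary electrophoresis, give the signal. Cells are human HepG2, dosed for 24 h. Serves as background control, fitted relative to DMSO.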

[17] = biological target: Hepatocyte nuclear factor 6 (Homo sapiens) (UniProt Q9UBC0); experiment: ATG_HNF6_CIS: Attagene CIS-FACTORIAL HepG2 Assay for human Hepatocyte Nuclear Factor 6 (HNF6) (AID 2282952); settings: HepG2 Attagene cis-factorial HNF6 reporter transcription; actives raise or lower the signal
How it was run: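 Using cis-element reporters in HepG2 liver cells, the assay tracks endogenous factor-driven transcription 24 h post-dosing. Signal comes from 6-FAM-labelled, HpaI-digested RT-PCR fragments, with gain or loss scored against DMSO.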

[18] = biological target: Heat shock factor protein 1 (Homo sapiens) (UniProt Q00613); experiment: ATG_HSE_CIS: Attagene CIS-FACTORIAL HepG2 Assay for human Heat Shock Transcription Factor 1 (HSE) (AID 2282953); settings: HepG2 HSE cis-reporter, Attagene RNA transcription; actives raise or lower the signal
How it was run: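 After a 24 h incubation with test chemical, transfected HepG2 cells were harvested for RNA; reporter transcripts were measured by RT-PCR and capillary electrophoresis. Values reflect gain or loss of signal relative to DMSO.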

[19] = ATG_MRE_CIS: Attagene CIS-FACTORIAL HepG2 Assay for human Metal Responsive Element (MRE) (AID 2282954); settings: HepG2 MRE cis-reporter transcription, Attagene multiplex; actives raise or lower the signal
How it was run: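 Readout: capillary electrophoresis of 6-FAM-labelled, HpaI-digested RT-PCR reporter products. System: HepG2 cells carrying transient multiplexed cis reporters, dosed 24 h. Analysis: bidirectional fit, DMSO baseline.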

[20] = biological target: Hypoxia-inducible factor 1-alpha (Homo sapiens) (UniProt Q16665); experiment: ATG_HIF1a_CIS: Attagene CIS-FACTORIAL HepG2 Assay for human Hypoxia Inducible Factor 1 (HIF1A) (AID 2282951); settings: HepG2 Attagene cis-factorial HIF1a reporter transcription; actives raise or lower the signal
How it was run: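 Endogenous-TF cis reporter readout, human HepG2 cells, 24 h incubation; mRNA detected via RT-PCR and capillary electrophoresis fluorescence; DMSO-normalised bidirectional fitting.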

Measured: AC50

Sequence of Transcription factor E2F1 (Homo sapiens) (Q01094 whole entry, looked up): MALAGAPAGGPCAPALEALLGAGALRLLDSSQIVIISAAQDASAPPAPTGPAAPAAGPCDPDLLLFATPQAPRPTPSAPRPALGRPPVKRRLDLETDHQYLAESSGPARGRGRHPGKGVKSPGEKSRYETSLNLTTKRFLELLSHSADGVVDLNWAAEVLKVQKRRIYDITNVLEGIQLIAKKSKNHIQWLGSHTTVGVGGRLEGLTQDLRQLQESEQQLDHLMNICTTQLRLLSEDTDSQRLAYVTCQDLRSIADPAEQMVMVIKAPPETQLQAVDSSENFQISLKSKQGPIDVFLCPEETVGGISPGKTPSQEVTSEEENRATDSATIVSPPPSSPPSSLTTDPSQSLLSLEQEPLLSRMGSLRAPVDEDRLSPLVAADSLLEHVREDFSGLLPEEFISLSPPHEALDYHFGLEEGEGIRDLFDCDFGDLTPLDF
Sequence of Hepatocyte nuclear factor 6 (Homo sapiens) (Q9UBC0 whole entry, looked up, the tested form may be a part): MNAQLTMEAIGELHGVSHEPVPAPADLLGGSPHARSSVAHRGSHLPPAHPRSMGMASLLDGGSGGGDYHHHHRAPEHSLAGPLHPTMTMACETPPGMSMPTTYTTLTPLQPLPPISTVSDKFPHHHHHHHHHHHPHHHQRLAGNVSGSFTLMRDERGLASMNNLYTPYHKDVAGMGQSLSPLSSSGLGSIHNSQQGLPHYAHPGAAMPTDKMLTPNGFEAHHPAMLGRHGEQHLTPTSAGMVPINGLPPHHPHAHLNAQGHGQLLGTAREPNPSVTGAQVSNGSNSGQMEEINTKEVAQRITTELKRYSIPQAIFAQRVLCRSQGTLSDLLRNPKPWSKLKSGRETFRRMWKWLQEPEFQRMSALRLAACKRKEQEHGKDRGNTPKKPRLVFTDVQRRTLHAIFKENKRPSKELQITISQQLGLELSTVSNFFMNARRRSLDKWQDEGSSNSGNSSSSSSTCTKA
Sequence of Hepatocyte nuclear factor 3-beta (Homo sapiens) (Q9Y261 whole entry, looked up, the tested form may be a part): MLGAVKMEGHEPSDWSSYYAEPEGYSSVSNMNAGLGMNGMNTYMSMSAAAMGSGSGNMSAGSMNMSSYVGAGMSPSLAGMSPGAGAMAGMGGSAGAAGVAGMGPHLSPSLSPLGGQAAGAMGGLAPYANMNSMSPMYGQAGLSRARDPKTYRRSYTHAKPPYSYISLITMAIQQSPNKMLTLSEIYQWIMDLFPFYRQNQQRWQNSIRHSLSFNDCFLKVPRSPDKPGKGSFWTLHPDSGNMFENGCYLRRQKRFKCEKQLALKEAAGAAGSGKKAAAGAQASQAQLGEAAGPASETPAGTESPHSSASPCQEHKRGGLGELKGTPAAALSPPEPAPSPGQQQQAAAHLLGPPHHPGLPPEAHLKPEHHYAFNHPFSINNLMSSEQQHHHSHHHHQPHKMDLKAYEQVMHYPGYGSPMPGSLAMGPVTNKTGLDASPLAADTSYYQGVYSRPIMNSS
Sequence of Bile acid receptor (Homo sapiens) (Q96RI1 whole entry, looked up): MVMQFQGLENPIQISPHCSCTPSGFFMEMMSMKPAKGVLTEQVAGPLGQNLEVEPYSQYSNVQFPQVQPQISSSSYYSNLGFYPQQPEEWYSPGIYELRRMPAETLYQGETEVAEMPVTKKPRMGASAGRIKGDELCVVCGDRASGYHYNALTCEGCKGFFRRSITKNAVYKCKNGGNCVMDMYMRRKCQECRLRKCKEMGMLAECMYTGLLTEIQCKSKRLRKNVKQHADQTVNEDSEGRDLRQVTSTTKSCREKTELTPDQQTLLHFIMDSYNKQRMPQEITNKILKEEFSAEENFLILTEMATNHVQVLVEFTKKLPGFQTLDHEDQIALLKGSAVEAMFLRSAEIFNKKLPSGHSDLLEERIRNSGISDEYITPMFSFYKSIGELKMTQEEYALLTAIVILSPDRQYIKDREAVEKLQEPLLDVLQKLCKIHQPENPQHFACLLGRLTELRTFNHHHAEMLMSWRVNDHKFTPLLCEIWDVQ
Sequence of Heat shock factor protein 1 (Homo sapiens) (Q00613 whole entry, looked up): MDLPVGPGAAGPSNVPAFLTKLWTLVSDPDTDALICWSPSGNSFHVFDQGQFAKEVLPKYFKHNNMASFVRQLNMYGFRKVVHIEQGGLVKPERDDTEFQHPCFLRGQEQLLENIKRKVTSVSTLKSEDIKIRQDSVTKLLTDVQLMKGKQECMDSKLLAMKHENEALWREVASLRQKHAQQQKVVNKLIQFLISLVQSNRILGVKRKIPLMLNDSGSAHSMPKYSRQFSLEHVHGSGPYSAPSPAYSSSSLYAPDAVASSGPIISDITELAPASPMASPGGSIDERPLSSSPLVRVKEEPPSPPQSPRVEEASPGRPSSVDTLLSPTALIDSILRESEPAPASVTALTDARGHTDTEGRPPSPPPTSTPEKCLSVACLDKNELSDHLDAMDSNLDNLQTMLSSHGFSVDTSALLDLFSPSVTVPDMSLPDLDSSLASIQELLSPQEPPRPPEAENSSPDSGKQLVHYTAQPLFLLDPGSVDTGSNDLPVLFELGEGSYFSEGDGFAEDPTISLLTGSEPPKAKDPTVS
Sequence of Hypoxia-inducible factor 1-alpha (Homo sapiens) (Q16665 whole entry, looked up): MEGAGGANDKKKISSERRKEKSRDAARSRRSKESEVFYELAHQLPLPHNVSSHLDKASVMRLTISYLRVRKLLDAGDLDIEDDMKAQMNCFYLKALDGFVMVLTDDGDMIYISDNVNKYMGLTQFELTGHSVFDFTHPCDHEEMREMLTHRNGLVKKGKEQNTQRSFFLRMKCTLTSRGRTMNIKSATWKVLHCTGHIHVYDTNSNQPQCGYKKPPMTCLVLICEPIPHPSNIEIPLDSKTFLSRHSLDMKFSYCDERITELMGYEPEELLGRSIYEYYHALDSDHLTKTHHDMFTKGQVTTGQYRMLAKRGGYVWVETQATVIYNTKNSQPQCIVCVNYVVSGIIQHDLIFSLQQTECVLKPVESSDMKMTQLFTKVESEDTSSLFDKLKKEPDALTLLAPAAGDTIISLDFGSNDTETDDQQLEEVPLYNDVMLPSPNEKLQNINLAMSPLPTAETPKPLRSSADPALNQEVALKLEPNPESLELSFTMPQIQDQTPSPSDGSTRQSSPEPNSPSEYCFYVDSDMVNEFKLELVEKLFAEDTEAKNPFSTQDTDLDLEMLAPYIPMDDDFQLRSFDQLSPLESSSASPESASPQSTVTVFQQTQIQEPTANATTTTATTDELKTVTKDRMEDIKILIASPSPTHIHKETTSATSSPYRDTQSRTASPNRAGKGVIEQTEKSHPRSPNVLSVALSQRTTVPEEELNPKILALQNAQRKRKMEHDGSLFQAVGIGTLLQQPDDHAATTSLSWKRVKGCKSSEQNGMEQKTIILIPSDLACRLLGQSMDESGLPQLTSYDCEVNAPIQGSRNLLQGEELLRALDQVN

COC(=O)c1ccccc1CS(=O)(=O)NC(=O)Nc1nc(OC)cc(OC)n1
inactive: [1] | [2] | [3] | [4] | [5] | [6] | [7] | [8] | [9] | [10] | [11] | [12] | [13] | [14] | [15] | [16] | [17] | [18] | [19]
active: [2] 125 µM

CCC(C)(C)C(=O)OC1=C(c2ccc(Cl)cc2Cl)C(=O)OC12CCCCC2
inactive: [1] | [2] | [3] | [4] | [5] | [6] | [8] | [9] | [10] | [11] | [12] | [13] | [14] | [15] | [16] | [17] | [18] | [19]

COP(=O)(OC)OC=C(Cl)Cl
inactive: [1] | [2] | [3] | [5] | [6] | [7] | [8] | [9] | [10] | [11] | [15] | [16] | [17] | [18]
active: [4] 14.4 µM | [14] 50 µM | [19] 36.7 µM

O=C(Nc1ccccc1)Nc1cnns1
inactive: [1] | [2] | [3] | [5] | [6] | [8] | [9] | [10] | [13] | [14] | [15] | [16] | [20] | [17]
active: [4] 90.3 µM | [11] 50 µM | [12] 50 µM | [18] 93.4 µM | [19] 50 µM

C[C@H]1[C@H](c2ccc(Cl)cc2)SC(=O)N1C(=O)NC1CCCCC1
active: [1] 20.9 µM | [4] 15.4 µM | [19] 38.3 µM
inactive: [2] | [3] | [5] | [6] | [7] | [8] | [9] | [10] | [11] | [13] | [14] | [15] | [16] | [20] | [17] | [18]

O=S(=O)(O)C(F)(F)C(F)(F)C(F)(F)C(F)(F)C(F)(F)C(F)(F)C(F)(F)C(F)(F)F
inactive: [1] | [2] | [3] | [4] | [5] | [8] | [9] | [10] | [11] | [14] | [15] | [16] | [17] | [18] | [19]
active: [1] 128 µM and 48.9 µM | [2] 134 µM | [4] 102 µM | [5] 153 µM | [9] 143 µM and 58.9 µM and 223 µM | [10] 44.4 µM | [15] 53.6 µM | [17] 24.7 µM and 208 µM and 272 µM | [18] 182 µM and 54.8 µM
